Results: PubChem BioAssay (NCATS)
Where “and” joins values, the source holds several entries; their conditions need not be identical. Equal entries are not always repeated. Inconclusive results are not listed. A structure can be active in one record and inactive in another. Calls of active or inactive are those of the source. The call rests on the fitted dose curve; in most records, active means well fitted curve in the direction sought with a large enough effect; inconclusive means small, poorly fitted or top-dose-only effect, or another doubt; inactive means no such curve, though single readings can be large; an effect the other way counts as inactive or inconclusive.

Tests used:
[1] = Viability qHTS for spleen associated tyrosine kinase inhibitor (SYKi) naive MV4-11 cells (AID 1963823); further: nearly all actives have a fitted effect of over 40% in size
Procedure, shortened: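 Seeding of 500 SYKi-naive MV4-11 cells per well onto pre-dispensed compounds preceded a 72 hr incubation at 37 C. Luminescent CellTiter-Glo signal, read after 10 min at room temperature, reflected viable cells.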

[2] = Viability qHTS for spleen associated tyrosine kinase inhibitor (SYKi) drug resistant MV4-11 cells (AID 1963824); further: nearly all actives have a fitted effect of over 35% in size
Procedure, shortened: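 SYK-inhibitor-resistant MV4-11 AML cells were seeded at 500 per well onto compound and cultured 72 hours (37 °C, 5% CO2). CellTiter-Glo was then added, and after 10 min at room temperature, luminescence gave viability.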

[3] = Quantitative highthroughput screen to assess conditional lethalithy of SEM cells grown in Human Plasma-Like Medium with dialyzed fetal bovine serum (HPLM+ds) (AID 1963882); further: nearly all actives have a fitted effect of over 35% in size; on Viability: series mostly up to about 46 µM
Procedure, shortened: (§1)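 Each medium arm—HPLM with 10% dialyzed FBS, or RPMI1640 with 5 mM glucose and 10% untreated or dialyzed FBS—was screened against an 11-point, 3-fold compound titration for 48 h at 37 °C, with CellTiter-Glo luminescence as endpoint.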

[4] = Quantitative highthroughput screen to assess conditional lethalithy of SEM cells grown in RPMI1640 with dialyzed fetal bovine serum (RPMI+ds) (AID 1963884); further: nearly all actives have a fitted effect of over 35% in size;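 on Viability: series mostly up to about 46 µM; 100% = DMSO control wells and 0% = empty wells without cells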
Procedure, shortened: as §1

[5] = Quantitative highthroughput screen to assess conditional lethalithy of SEM cells grown in RPMI1640 with unreated serum (RPMI+s) (AID 1963883); further: nearly all actives have a fitted effect of over 35% in size;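 on Viability: 100% = DMSO wells and 0% = empty wells without cells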
Procedure, shortened: as §1

[6] = Cellular viability qHTS for adrenocortical cancer (ACC) cell line SW-13 (AID 1963989); details: SW-13 ACC cells viability, CellTiter-Glo, 48 h; activity (max response): stronger effect = lower value; further: nearly all actives have a fitted effect of over 65% in size;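 on activity (max response): cells grown in serum-free medium with ITS supplement; on the % scale 0 is the no-effect control and ±100 the full control effect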
Procedure, shortened: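 Luminescent ATP read-out (CellTiter-Glo, 20 min at room temperature) measured metabolically competent SW-13 cells after 48 h compound treatment. Final concentrations spanned up to 46 uM; bortezomib served as positive control.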

[7] = Cellular viability qHTS for adrenocortical cancer (ACC) cell line NCI-H295R (AID 1963990); further: nearly all actives have a fitted effect of over 60% in size
Procedure, shortened: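 IC50 and maximal efficacy derive from four-parameter logistic modelling of titration curves, with reads scaled between DMSO-only wells (0%) and doxorubicin hydrochloride (100% inhibition). Compounds spanned up to 46 uM over 48 h.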

[8] = Quantitative highthroughput screen to assess conditional lethalithy of P12 Ichikawa cells grown in Human Plasma-Like Medium with dialyzed fetal bovine serum (HPLM+ds) (AID 1963879); details: Potency: viability; further: nearly all actives have a fitted effect of over 35% in size; on Viability: series mostly up to about 46 µM
Procedure, shortened: as §1

[9] = Quantitative highthroughput screen to assess conditional lethalithy of P12 Ichikawa cells grown in RPMI1640 with dialyzed fetal bovine serum (RPMI+ds) (AID 1963880); details: Potency: P12-Ichikawa viability; further: nearly all actives have a fitted effect of over 35% in size
Procedure, shortened: as §1

[10] = Quantitative highthroughput screen to assess conditional lethalithy of P12 Ichikawa cells grown in RPMI1640 with untreated serum (RPMI+s) (AID 1963881); details: Potency: viability; further: nearly all actives have a fitted effect of over 35% in size
Procedure, shortened: as §1
Potency means the concentration at half of the fitted maximal effect.

CCCS(=O)(=O)Nc1ccc(F)c(C(=O)c2c[nH]c3ncc(Cl)cc23)c1F
active: Potency [1] 11.6 µM | Potency [2] 11.8 µM | Potency [3] 9.35 µM | Potency [4] 13.2 µM

Cc1c(NC(=O)OC[C@@H]2COCCN2)cn2ncnc(Nc3ccc4c(cnn4Cc4cccc(F)c4)c3)c12
active: Potency [1] 10.3 µM and 13.2 µM | Potency [2] 8.2 µM and 11.8 µM | Potency [3] 9.35 µM | Potency [5] 9.35 µM | Potency [4] 10.5 µM | Potency [6] 15.8 µM | Potency [7] 31.6 µM

COc1cc(CCc2cc(NC(=O)c3ccc(N4C[C@@H](C)N[C@@H](C)C4)cc3)n[nH]2)cc(OC)c1
active: Potency [1] 1.18 µM | Potency [2] 1.64 µM | Potency [8] 20.9 µM | Potency [3] 5.26 µM | Potency [5] 4.69 µM | Potency [6] 28.2 µM | Potency [7] 17.8 µM

CN(C)c1nc(Cc2ccc(NC(=O)c3ccc4ccccc4c3)cc2)nc(Cl)c1CC(=O)O
active: Potency [9] 5.26 µM | Potency [10] 2.96 µM
inactive: Potency [1] | Potency [2] | Potency [3] | Potency [5] | Potency [4]

CN(c1ncccc1CNc1nc(Nc2ccc3c(c2)CC(=O)N3)ncc1C(F)(F)F)S(C)(=O)=O
active: Potency [1] 0.366 µM | Potency [2] 0.731 µM | Potency [3] 2.96 µM | Potency [5] 2.64 µM | Potency [6] 31.6 µM

c1ccc(-c2oc3ncnc(NC[C@@H]4CCCO4)c3c2-c2ccccc2)cc1
active: Potency [1] 9.2 µM | Potency [2] 13 µM
inactive: Potency [3] | activity (max response) [6] -50.5%

CCn1cc(C(=O)O)c(=O)c2cc(F)c(N3CCN(C)CC3)cc21
active: Potency [9] 4.69 µM | Potency [10] 4.18 µM
inactive: Potency [1] | Potency [3] | Potency [5] | Potency [4] | activity (max response) [6] 10.8% and 4.42% | Potency [7]
inactive and 16.6 µM (active): Potency [2]

Cc1c(CN2CCN(S(C)(=O)=O)CC2)sc2c(N3CCOCC3)nc(-c3cnc(N)nc3)nc12
active: Potency [1] 0.146 µM | Potency [2] 0.366 µM | Potency [8] 0.418 µM | Potency [6] 0.891 µM | Potency [7] 0.794 µM

CN(CC(=O)N(Cc1ccc(C2CCCCC2)cc1)c1ccc(C(=O)O)c(O)c1)S(=O)(=O)c1c(F)c(F)c(F)c(F)c1F
inactive: activity (max response) [6] -5.17%
active: Potency [1] 4.17 µM | Potency [2] 2.63 µM | Potency [8] 20.9 µM | Potency [5] 16.6 µM

CC(C)(O)CC(=O)NCCn1ccc2ncnc(Nc3ccc(Oc4cccc(C(F)(F)F)c4)c(Cl)c3)c21
active: Potency [1] 14.6 µM and 16.6 µM | Potency [2] 9.2 µM and 6.61 µM | Potency [8] 9.35 µM | Potency [5] 20.9 µM | Potency [6] 14.1 µM | Potency [7] 8.91 µM

NCCCCNCCCN
active: Potency [1] 5.9 µM | Potency [2] 5.9 µM | Potency [9] 23.5 µM | Potency [10] 18.7 µM | Potency [3] 11.8 µM | Potency [5] 13.2 µM | Potency [4] 11.8 µM
inactive: activity (max response) [6] 4.66% | Potency [7]

CN1CCCN(C(=O)c2cccc(-c3ccc(C=C4C(=O)Nc5ccc(Cl)cc54)o3)c2)CC1
active: Potency [1] 0.517 µM | Potency [2] 0.461 µM | Potency [10] 5.9 µM | Potency [3] 5.9 µM | Potency [4] 1.87 µM

Nc1cccc(-c2cc3c(Oc4cccc(O)c4)ncnc3[nH]2)c1
active: Potency [1] 1.66 µM | Potency [2] 2.91 µM and 3.32 µM | Potency [8] 16.6 µM | Potency [3] 16.6 µM | Potency [6] 3.16 µM | Potency [7] 8.91 µM

CN(C)CCCN1c2ccccc2CCc2ccc(Cl)cc21
inactive: Potency [8]
active: Potency [1] 16.6 µM | Potency [2] 10.6 µM and 14.8 µM | Potency [7] 25.1 µM

CN(C)Cc1cccc(N=C(c2ccccc2)c2c(O)[nH]c3cc(C(=O)N(C)C)ccc23)c1
active: Potency [1] 2.95 µM | Potency [2] 7.42 µM | Potency [3] 16.6 µM | Potency [5] 7.43 µM | Potency [4] 10.5 µM

CCN(CC)CCCCNc1ncc2cc(-c3cc(OC)cc(OC)c3)c(NC(=O)NC(C)(C)C)nc2n1
active: Potency [1] 5.8 µM and 8.33 µM | Potency [2] 5.8 µM and 9.34 µM | Potency [3] 14.8 µM | Potency [5] 16.6 µM | Potency [6] 28.2 µM | Potency [7] 25.1 µM
